Drawing on PubChem BioAssay (NCATS), this text covers Potency for 27 compounds.

The structures appear in SMILES notation. Inconclusive results are not listed. A call without a number means that no potency is given here. Activity calls are given as the source filed them. Calls come from the whole dose curve; as a rule, active = well fitted curve in the direction sought with a large enough effect; inconclusive = small, poorly fitted or top-dose-only effect, or another doubt; inactive = no such curve, though single readings can be large; an effect the other way counts as inactive or inconclusive. Where a SMILES comes first, the peptide text is derived from it. The star is where a group is joined. Cbz = O=C(OCc1ccccc1)*; CH2F = FC*

Test system in the first experiment: not listed separately
Briefly: P-glycoprotein substrates identified in KB-8-5-11 adenocarcinoma cell line, qHTS therapeutic library screen (AID 1346987). Note: nearly all actives have a fitted effect of over 65% in size. The settings on record: KB-8-5-11 (P-gp overexpressing) viability, CellTiter-Glo, 72 h; series mostly up to 44.5 µM. The essentials:
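Human cervical adenocarcinoma KB-8-5-11 cells, selected in colchicine to over-express P-gp and assayed without it, were exposed for 72 h to titrated compounds. An ATP-based luminescent viability signal gave AC50.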
(In general: In qHTS, concentration-response curves come from the screen itself.)
On to `O=C(Cn1c2ccccc2c2nc3n(c(=O)c21)CCS3)N1CCCC1`, for which the Potency entry was “inactive”.

For `CC1(C)CC[C@]2(C(=O)O[C@@H]3O[C@H](CO)[C@@H](O)[C@H](O)[C@H]3O)CC[C@]3(C)C(=CCC4[C@@]5(C)C[C@@H](O)[C@H](O)[C@@](C)(CO)C5[C@H](O)C[C@]43C)C2[C@@H]1O` (some centres not stated), the Potency result was “inactive”.

Regarding `COC(=O)C1=CO[C@@H](O[C@@H]2O[C@H](CO)[C@@H](O)[C@H](O)[C@H]2O)[C@@H]2[C@@H](C)[C@@H](O)C(O)[C@H]12` (some centres not stated), the Potency result is “inactive”.

Regarding `COc1ccc(OC)c(C2C(C#N)=C(N)Oc3n[nH]c(-c4ccc5ccccc5c4)c32)c1` (configuration not stated), the Potency entry was “inactive”.

For `CC(=O)OC1CC2C(C)(C)C(=O)C=CC2(C)C2CC(=O)C3=C(CCC3C3=CC(O)OC3=O)C12C` (configuration not stated), the Potency entry is “inactive”.

Take `C=C1C2(C)CC3C4(C)C=CC(=O)OC(C)(C)C4CCC3(C)C1(C(=O)OC)C(=O)C(C)(O)C2=O` (configuration not stated): the Potency result was “inactive”.

In the case of `COc1ccc(-c2ccn(CC[C@](C)(C(=O)NO)S(C)(=O)=O)c(=O)c2)c(F)c1`, the Potency result is “inactive”.

As to `O=C(/C=C/N1C[C@@H]2C[C@@H]1CN2c1ccccn1)c1ccccc1O`, the Potency entry is “inactive”.

The subject of the next experiment is Zika virus NS2B-NS3 protease (linked construct). Briefly: Primary screen NINDS Rhodamine qHTS for Zika virus inhibitors (AID 1347160). Note: nearly all actives have a fitted effect of over 55% in size. The settings on record: purified NS2B-NS3 protease, Rhodamine110 substrate fluorescence; series mostly up to 33.1 µM. In short, it runs like this: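 Rhodamine110-peptide cleavage (1.5 µM substrate) by 25 nM linked NS2B-NS3 enzyme at pH 8.0 (Tris, Tween 20), after 15 min RT preincubation with compounds; 15-min fluorescence change normalized to controls and Hill-fitted.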
With `C/C=C(/C)C(=O)O[C@@H]1C[C@@H](OC(=O)/C(C)=C\C)[C@@]2(C)C3C(=O)C=C(C)C2C3C1(C)C`, the Potency result was “inactive”.

For the compound `CCOC(=O)C1=C(N)Oc2ccc(Cl)cc2C1C(C#N)C(=O)OCC` (configuration not stated), the Potency entry is “inactive”.

Take `C[C@H]1CC[C@@]2(OC1)O[C@H]1CC3C4CC[C@H]5C[C@@H](O)CC[C@]5(C)C4CC(=O)[C@]3(C)[C@H]1[C@@H]2C` (some centres not stated): the Potency entry is “inactive”.

Turning to `CC1OC(OC2C(OC3C(O[C@H]4CC[C@@]5(C)C(CC[C@]6(C)C5C(=O)CC5=C7CC(C)(C)CC(O)[C@]7(C)CC[C@]56C)C4(C)C)OC(C(=O)O)C(O)C3O)OCC(O)C2O)C(O)C(O)C1O` (some centres not stated), the Potency entry is “inactive”.

As for `CCC/C=C/C=C/C1CC(O)C(O)C(=O)C1CO` (configuration not stated), the Potency result is “inactive”.

Consider `CC1(C)CC[C@]2(C(=O)O[C@@H]3O[C@H](CO)[C@@H](O)[C@H](O)[C@H]3O)CC[C@]3(C)C(=CCC4[C@@]5(C)CC[C@H](O[C@@H]6O[C@H](C(=O)O)[C@@H](O)[C@H](O)[C@H]6OC6OC(CO)C(O)C(O)C6O)C(C)(C)C5CC[C@]43C)[C@@H]2C1` (some centres not stated), for which the Potency result is “inactive”.

Regarding `Cc1ncc([N+](=O)[O-])n1C[C@H](O)CN1CCOCC1`, the Potency entry was “inactive”.

For `CC1(C)CC[C@]2(C(=O)O[C@@H]3O[C@H](CO[C@@H]4O[C@H](CO[C@@H]5O[C@H](CO)[C@H](O)[C@H](O)[C@H]5O)[C@@H](O)[C@H](O)[C@H]4O)[C@@H](O)[C@H](O[C@@H]4O[C@H](CO)[C@@H](O)[C@H](O)[C@H]4O)[C@H]3O)[C@H](O)C[C@]3(C)C(=CCC4[C@@]5(C)CC[C@H](O[C@@H]6OC[C@@H](O)[C@H](O)[C@H]6O)[C@@](C)(C(=O)O)C5CC[C@]43C)[C@@H]2C1` (some centres not stated), the Potency entry is “inactive”.

As to `CC1(CO)CCCC2(C)C3COC(=O)C3=CC(O)C12` (configuration not stated), the Potency entry is “inactive”.

In the case of `C=C1C(=O)OC2CC(COC(=O)C(C)C)=C(C(C)CCCOC(C)=O)[C@@H](OC(C)=O)C12` (some centres not stated), the Potency entry is “inactive”.

As for `CC(C/C=C/C(C)(C)O)C1CCC(C)(O)C(O)C1` (configuration not stated), the Potency result was “inactive”.

For `CCNC(=O)OC1CCN(c2nncc3cc(OC)c(OC)cc23)CC1`, the Potency entry was “inactive”.

Turning to `C=C1CC[C@H]2[C@@](C)(CCC(O)[C@@]2(C)CO)[C@@H]1/C=C/C(=C\C(=O)O)C(=O)O` (some centres not stated), the Potency entry was “inactive”.

Consider `COc1cc(/C=C/C(=O)OC[C@H]2O[C@@H](OC3CC(C)=C(C(=O)O)C(C)(C)C3)[C@H](O)[C@@H](O)[C@@H]2O)cc(OC)c1O` (some centres not stated), for which the Potency result is “inactive”.

As to `CC1(C)C2CC[C@]3(C)C(C(=O)C=C4[C@H]5C[C@@](C)(C(=O)O)CC[C@]5(C)CC[C@]43C)[C@@]2(C)CC[C@@H]1O` (some centres not stated), the Potency entry was “inactive”.

For the compound `C/C=C1/[C@H](O[C@@H]2O[C@H](CO)[C@@H](O)[C@H](O)[C@H]2O)OC=C(C(=O)OC)[C@H]1CC(=O)OCCc1ccc(OC(=O)C[C@@H]2C(C(=O)OC)=CO[C@@H](O[C@@H]3O[C@H](CO)[C@@H](O)[C@H](O)[C@H]3O)/C2=C/C)cc1`, the Potency result is “inactive”.

`COC(=O)C[C@@H]1C(C(=O)O)=CO[C@@H](O[C@@H]2O[C@H](CO)[C@@H](O)[C@H](O)[C@H]2O)/C1=C\COC(=O)/C=C/c1ccc(O)c(OC)c1`: the Potency result is “inactive”.

Regarding `CC1(C)C=Cc2c(ccc3c2[N+]([O-])=C2C3(O)CC34NC(=O)C5(CCCN5C3=O)CC4C2(C)C)O1` (configuration not stated), the Potency result was “inactive”.

For `COC(=O)CC[C@H](NC(=O)[C@H](CC(C)C)NC(=O)OCc1ccccc1)C(=O)N[C@@H](Cc1cnc[nH]1)C(=O)N[C@@H](CC(=O)OC)C(=O)CF` (Cbz-LE(OMe)HD(OMe)-CH2F), the Potency entry is “inactive”.
